Assay results published in PubChem BioAssay (NCI).
About 83,000 compounds went through this panel and 20% of them were active in at least one assay; those are over-represented in the sample as a whole.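 For each line, cells grew in 96-well plates with the test compound present at a single concentration for 48 hours.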 Values without a mark were called inactive. Activity calls are given as the source filed them. Rule for the calls: active = growth percent below 10; inactive = the rest.

How the values were obtained:
Experiment in all cases: NCI-60 one-dose screen, 48 h (100 = growth as untreated, 0 = no growth, -100 = all killed)
Details in all cases: 10 µM
HCT-15 colon = system: HCT-15 colon
SNB-75 CNS = system: SNB-75 CNS
SNB-19 CNS = system: SNB-19 CNS
U251 CNS = system: U251 CNS
SK-MEL-5 melanoma = system: SK-MEL-5 melanoma
UACC-62 melanoma = system: UACC-62 melanoma
SK-MEL-28 melanoma = system: SK-MEL-28 melanoma
PC-3 prostate = system: PC-3 prostate
LOX IMVI melanoma = system: LOX IMVI melanoma
HT29 colon = system: HT29 colon

Row | Structure (SMILES) | growth (HCT-15 colon) | growth (SNB-75 CNS) | growth (SNB-19 CNS) [%] | growth (U251 CNS) | growth (SK-MEL-5 melanoma) | growth (UACC-62 melanoma) | growth (SK-MEL-28 melanoma) | growth (PC-3 prostate) | growth (LOX IMVI melanoma) | growth (HT29 colon)
1 | CC1=NN(C(=O)c2nn(-c3ccc(Cl)cc3)cc2O)C(=O)C1 | 34.5% | 28.7% | 59.6 | 47.9% | 64.9% | 41.5% | 72.1% |  |  | 
2 | Clc1ccc(Cc2ccncc2)cc1 | 104% | 89.8% | 98.9 | 113% | 104% | 95.3% | 112% | 103% | 97.9% | 
3 | CNC(=O)c1cn2c3c(c(N4CCN(C)CC4)c(F)cc3c1=O)OC[C@@H]2C | 102% | 84.1% | 106 | 99.5% | 101% | 103% | 108% | 96.2% | 94.8% | 
4 | COc1cc(C2CC(c3ccc4c(c3)OCO4)=NN2c2ccccc2)cc(OC)c1OC (stereo not drawn) | 81% | 58.8% | 84.8 | 38.9% | 86% | 76.7% | 99.7% | 92.6% | 89.4% | 
5 | Cc1cc(CC(C)CC(C)(C)C)n(O)c(=O)c1 (stereo not drawn) (tested in a mixture with another compound) | 23.8% | 16.7% | 26 | 17.8% | -1.17% (active) | -8.65% (active) | 25.1% | 33.9% |  | 
6 | Cc1cc(SCc2ccccc2)nc(N)n1 | 104% |  | 92.1 | 118% | 117% | 87.5% | 106% | 111% | 103% | 
7 | COc1ccc(C(=O)c2cc3c(OC)c(OC)c(OC)cc3[nH]2)cc1 | 36.1% | 51.9% | 71.9 | 59.8% | 36.9% | 36.7% | 65.2% |  | 56.3% | 
8 | CCOC(=O)c1sc2ncnc(Nc3ccc4c(cnn4C(=O)Nc4ccc(C)c(Cl)c4)c3)c2c1C | 95.3% | 110% | 103 | 99.3% | 102% | 99.6% | 111% |  | 96% | 
9 | O=C(Nc1ccc(F)cc1)c1cc2ccccc2cc1O | 76% | 91.8% | 83.3 | 79.6% |  | 57.6% | 88.7% | 42.9% | 76% | 
10 | O=C(Nc1ccc2c(O)cc(S(=O)(=O)O)cc2c1)c1ccc([N+](=O)[O-])cc1 | 99.3% | 99.6% | 95.8 | 84% | 94.8% | 101% | 102% | 83.1% | 95.1% | 
11 | C=C(NC(=O)C(=C)NC(=O)c1csc(C2=NC3c4csc(n4)C4NC(=O)c5csc(n5)C(C(C)(O)C(C)O)NC(=O)C5CSC(=N5)C(=CC)NC(=O)C(C(C)O)NC(=O)c5csc(n5)C3(CC2)NC(=O)C(C)NC(=O)C(=C)NC(=O)C(C)NC(=O)C(C(C)CC)NC2C=Cc3c(C(C)O)cc(nc3C2O)C(=O)OC4C)n1)C(N)=O (stereo not drawn) | 36.9% | 66.7% | 66.6 | 8.08% (active) | -5.61% (active) | -17% (active) | -34.5% (active) | 63.7% | -7.87% (active) | 
12 | NC(=O)c1cccc(-n2ccc3cc(NC(=O)Nc4ccc(Cl)c(C(F)(F)F)c4)ccc32)n1 | 56.6% | 47.5% | 71 | 56.5% | 78.3% | 70.9% | 79.4% | 53.4% | 76.9% | 
13 | COc1ccc([C@H]2[C@H](C(=O)Nc3cccnc3)c3ccccc3C(=O)N2c2ccccc2)cc1 | 78.1% | 98.9% | 88.4 | 74.8% | 79.4% | 92.3% | 102% |  | 92.5% | 
14 | NC1=NC(c2ccccc2)C2=C(N1)/C(=C/c1ccccc1)CCC2 (stereo not drawn) |  | 85.6% | 97.5 | 34.8% | 98.9% | 77.5% | 102% | 78.7% | -4.8% (active) | 32.2%
15 | CCn1cc(CNc2ccc(C(=O)Nc3ccc4ccccc4c3)cc2)c(C)n1 | 55.8% | 71.8% | 77.6 | 84.5% | -31.5% (active) | 60% | 77.8% |  | 62.5% | 
16 | Cc1ccc(C(C)C)c(O)c1NC(=O)OC(C)C | 92.2% | 77.5% | 99.4 | 105% | 97.6% | 92% | 101% | 85.5% | 99.4% | 
17 | Cc1c(Cl)cccc1NC(=O)CCCl | 110% | 98.1% | 96.7 | 91% | 104% | 93.2% | 108% | 94.3% |  | 
18 | O=C(CI)OCC(COC(=O)CI)OC(=O)CI | 53% | 116% | 101 | 100% | 93.1% | 80.9% | 92.3% | 94% |  | 
19 | COc1cc(-c2nn(-c3ccc(NC(=O)NCCNS(=O)(=O)c4ccc(F)cc4)cc3)cc2-c2ccncc2)ccc1Cl | 47.7% | 13.8% | 31 | 4.44% (active) | -63.6% (active) | 25.7% | 26.4% | 8.93% (active) | 1.79% (active) | 
20 | CCCc1cn(CC(=O)Nc2nc3ccccc3s2)nn1 | 108% | 101% | 102 | 97.8% | 99.5% | 98.1% | 103% | 96.3% | 96.6% | 
21 | COc1cc(-c2ccc[nH]2)[nH]c1/C=C1\N=C(C)C(C(=O)NC(C)C)=C1C | 8.9% (active) | -13.7% (active) | 74.5 | 31.4% | -88.4% (active) | -33.5% (active) | 44% |  | -62.6% (active) | 
22 | COc1ccc(C(=O)N/N=C/c2cc(C(F)(F)F)ccc2Cl)cc1 |  | 101% | 91.9 | 109% | 85.5% | 76.9% | 96.5% | 90.9% | 92.4% | 99.7%
23 | COc1ccc(C2CC(c3cccs3)=NN2c2ccc(S(N)(=O)=O)cc2)cc1 (stereo not drawn) | 84.3% | 70.7% | 77.4 | 78% |  | 42.8% | 63.2% | 49.9% | 102% | 
24 | COc1cc(C)ccc1Oc1nc(Nc2ccc(N3CCOCC3)cc2)ncc1NC(=O)Nc1cc(C(F)(F)F)cc(C(F)(F)F)c1 | 66.6% | 65.9% | 61.4 | 53.1% |  | 82.6% | 94% | 38.1% | 47.1% | 
25 | C[C@]12CC[C@@H]3c4ccc(O)cc4CC[C@H]3[C@@H]1CC[C@@H]2NS(=O)(=O)c1ccc(C(F)(F)F)cc1 | 32.7% | 62.1% | 97.5 |  | 41.2% | 73.5% | 73.1% | 24.2% |  | 
26 | O=C(CCCCC(=O)Oc1c(Cl)cc(Cl)cc1[N+](=O)[O-])Oc1c(Cl)cc(Cl)cc1[N+](=O)[O-] | 100% | 93.9% | 105 | 98% | 102% | 102% | 111% | 104% | 92% | 
27 | COc1cc(/C=C/c2cc(/C=C/c3ccc(O)c(OC)c3)nc(N)n2)ccc1O |  | 5.5% (active) | 23.2 | 2.97% (active) | -18.4% (active) | -57.7% (active) | 9.55% (active) | 13% | -16.1% (active) | -76.2% (active)
28 | CN(C)c1nc(N)c2nccnc2n1 |  | 84.8% | 104 | 112% | 107% | 98% | 118% | 104% | 95.1% | 110%
29 | CCOC(=O)N/N=C/c1ccc(OC)c(OC)c1 | 110% | 106% | 104 | 100% |  | 98.7% | 107% | 104% |  | 
